In the library only some 3.5% were active in any assay of this set; here they are far more common.
Tb PYK inh = qHTS of Trypanosoma Brucei Inhibitors; pyruvate kinase (Trypanosoma brucei), Q57TT1; TbPYK enzyme, Kinase-Glo Plus ATP luminescence, 45 min; Potency, µM (top dose mostly 76.8 µM), most hits filed as inhibitors; 410,000 compounds, 0.12% hits; AID 624173, 2012; also: nearly all actives have a fitted effect of over 50% in size
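Quantitative HTS: titrated library compounds versus trypanosomal pyruvate kinase in TEA buffer (pH 7.2) containing KCl, MgCl2, BSA and Tween-20. Reactions were initiated with ADP, 130 uM final. Kinase-Glo Plus luminescence was read after 45 min at RT.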
NS1 inh = qHTS Assay for Inhibitors of Influenza NS1 Protein Function; Potency, µM (top dose mostly 46.1 µM); 270,000 compounds, 0.4% hits; calls by dose curve; also: actives are rising curves; nearly all actives have a fitted effect of over 50% in size
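Growth recovery, yeast-based: influenza A NS1 expressed in S. cerevisiae causes slow growth, and suppressors are detected by OD600. The parent strain without NS1 is used as positive control.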
RE007 growth inh = qHTS Assay for Inhibitors of the HIV-1 protein Vpr; S. pombe RE007 Vpr strain, BacTiter-Glo ATP luminescence, 24 h; Potency, µM (titrated, usually from 92.2 µM), hits mostly inhibitors; 360,000 compounds, 0.21% hits; AID 651644, 2012; active = well fitted falling curve with a large enough effect; inconclusive = small, poorly fitted or top-dose-only effect; inactive = no such curve, though single readings can be large or run the other way; also: nearly all actives have a fitted effect of over 50% in size
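Fission yeast strain RE007, carrying one chromosomally integrated HIV-1 vpr copy, was seeded at OD 0.01 in PMG+AL medium with 23 nL pinned compound. After 24 h at 30 °C and 99% humidity, viability was read by BacTiter-Glo luminescence.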
Sm TGR inh = qHTS Assay for the Inhibitors of Schistosoma Mansoni Peroxiredoxins. Schistosoma mansoni thioredoxin glutathione reductase (TGR), Q962Y6. purified TGR, DTNB reduction, TNB absorbance 405 nm. Potency, µM (series often up to 114 µM), most hits filed as inhibitors. 360,000 compounds, 3% hits; also: nearly all actives have a fitted effect of over 60% in size
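First, TGR (20 nM dispensed) and NADPH were mixed with compound. Second, a 15 min room-temperature incubation followed. Third, further NADPH and then DTNB were added to start the reaction. Finally, TNB absorbance was monitored kinetically.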
LmPK inhibitor = qHTS Assay for Inhibitors of Leishmania Mexicana Pyruvate Kinase (LmPK); Q27686; purified LmPK, Kinase-Glo ATP luminescence, 1 h; Potency, µM (top dose mostly 57.5 µM), hits mostly inhibitors; 290,000 compounds, 0.37% hits; AID 1721, 2009
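0.1 nM LmPK, 0.5 mM PEP, 0.1 mM ADP; 50 mM imidazole pH 7.2, 7 mM MgCl2, 50 mM KCl; 1 h RT. Kinase-Glo luminescence readout, normalized to no-enzyme (full inhibition) and uninhibited wells.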
FBPA Giardia inh = qHTS Assay for Inhibitors of Fructose-1,6-bisphosphate Aldolase from Giardia Lamblia | Potency, µM (doses to about 59.6 µM), most hits filed as inhibitors | AID 2451, 2010 | purified Giardia FBPA | A8B2U2 | 290,000 compounds, 0.71% hits; also: nearly all actives have a fitted effect of over 55% in size
Target sequence (A8B2U2 whole entry, looked up): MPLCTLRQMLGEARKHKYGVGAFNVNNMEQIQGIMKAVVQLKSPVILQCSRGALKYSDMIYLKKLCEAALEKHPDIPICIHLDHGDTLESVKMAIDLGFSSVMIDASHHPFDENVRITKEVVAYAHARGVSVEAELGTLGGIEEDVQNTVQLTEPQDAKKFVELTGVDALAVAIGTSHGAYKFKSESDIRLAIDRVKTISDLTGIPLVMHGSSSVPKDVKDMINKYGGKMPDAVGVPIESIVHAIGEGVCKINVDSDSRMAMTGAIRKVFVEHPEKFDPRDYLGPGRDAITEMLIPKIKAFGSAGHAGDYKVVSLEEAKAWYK
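40 nM FBPA preincubated 10 min at RT with compound (up to 57.5 uM final), then substrate plus GAPDH/TPI/NAD/arsenate coupling and diaphorase/resazurin added. Fluorescence read after 20 min at RT, 525/598 nm.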
Hits are given with their value; i = inactive; ? = inconclusive; nt = not tested or not shown; [ ] = dose if it differs, or a comment. Unless noted, calls follow the shape of the dose curve; as a rule, active = well fitted curve in the direction sought with a large enough effect; inconclusive = small, poorly fitted or top-dose-only effect, or another doubt; inactive = no such curve, though single readings can be large; an effect the other way counts as inactive or inconclusive.

SMILES	Tb PYK inh	NS1 inh	RE007 growth inh	Sm TGR inh	LmPK inhibitor	FBPA Giardia inh
Clc1ccc(OCc2nc(-c3ccc(-n4cccc4)cc3)no2)cc1	i	nt	nt	i	nt	nt
COc1ncccc1-c1nnn(-c2ccc(Cl)nc2)n1	i	i	i	25µM	i	i
COc1cccc(-c2nc(CS(=O)CC(=O)NCc3ccccc3Cl)c(C)o2)c1 (stereo not drawn)	i	i	i	31.6µM	i	i
Cc1ccc(SC[C@H](Cc2ccccc2)N2CCN(CC(C)C)CCC2=O)cc1	i	i	i	25µM	i	i
COc1ccc(C2CC(=O)N3CN(c4ccc(C)c(Cl)c4)CSC3=C2C#N)cc1 (stereo not drawn)	3.2µM	i	i	45µM	i	?
COc1ccc(N(C(=O)CCl)C(C(=O)NC2CCCCC2)c2cccnc2)cc1 (stereo not drawn)	i	i	i	14µM	i	i
Cc1ccc(C(=O)OCc2nc3ccsc3c(=O)[nH]2)o1	i	nt	i	i	nt	nt
COc1ccc(NC(=O)/C=C\C(=O)N(c2ccc(C(C)C)cc2)C(C(=O)NCc2ccco2)c2ccc(C)cc2)cc1 (stereo not drawn)	i	nt	nt	56µM	nt	nt
COCCNc1oc(/C=C/c2ccc(F)cc2)nc1S(=O)(=O)c1ccccc1	i	i	i	32µM	i	i
COc1ccc(C(=O)NC(=S)Nc2ccc(CN3CCOCC3)cc2)cc1Cl	i	i	i	14µM	i	nt
NCCCn1cnc2ccccc21	i	nt	i	35µM	i	i
Cc1cc(C(=O)CCl)c(C)n1CCc1ccc(F)cc1	i	nt	i	2.5µM	i	i
O=c1cc(-c2ccccc2)c2cc(Cl)c3c(c2o1)CN(Cc1ccccc1)CO3	i	nt	nt	i	nt	nt
S=c1[nH]nc(-c2cccc(Cl)c2)n1/N=C/c1ccco1	?	i	i	40µM	i	i
COc1cccc(N(C(=O)CCl)C(C(=O)NCCc2ccccc2)c2cccs2)c1 (stereo not drawn)	i	i	i	10µM	i	i
C1=CC2c3ccccc3NC(c3ccncc3)C2C1 (stereo not drawn)	?	?	i	2.5µM	i	?
Cc1cc(C)c(NC(=O)/C=C\C(=O)O)c(Cl)c1	i	i	i	35µM	i	i
Cc1cccc(NC(=O)/C(C#N)=C/c2ccccc2O)n1	i	i	i	89.1µM	i	i
CC1(C)S[C@@H]2[C@H](NC(=O)[C@H](N)c3ccccc3)C(=O)N2[C@@H]1C(=O)OCOC(=O)[C@@H]1N2C(=O)C[C@@H]2S(O)(O)C1(C)C	i	nt	nt	nt	nt	nt
O=C(O)c1ccc(/C=N/n2cc(-c3ccccc3)[nH]c2=S)cc1	?	i	i	i	14µM	?
CC1=C(C(=O)Nc2ccccc2C)C(c2cccnc2)n2nc(SCc3ccccc3F)nc2N1 (stereo not drawn)	i	nt	nt	i	nt	nt
COc1cccc(OCc2nc3ccccc3n2CCOc2ccccc2C)c1	i	nt	nt	i	nt	nt
Cc1cn2c(=O)cc(COC(=O)c3ccc(NC(=O)COc4ccccc4C)cc3)nc2s1	i	nt	nt	i	nt	nt
Cc1nc2nc(SCC(=O)NCc3ccco3)nn2c(C)c1Cc1c(F)cccc1Cl	i	i	i	50µM	i	i
O=C(C[n+]1cccc(C(=O)Nc2ccccc2)c1)c1ccc(Cl)cc1	i	nt	i	nt	nt	nt
SMILES	Tb PYK inh	NS1 inh	RE007 growth inh	Sm TGR inh	LmPK inhibitor	FBPA Giardia inh
Cc1ccccc1CNC(=O)CCCn1c(=O)c2cccn2c2ccccc21	i	nt	nt	i	nt	nt
Nc1cc(N)c(OCC(F)(F)F)cc1OCC(F)(F)F	i	?	i	1.1µM	i	?
Cc1nc2c(C(=O)NCc3ccccc3Cl)cnn2c(C)c1Cc1ccccc1	i	nt	nt	i	nt	nt
CCOc1ccc(CCNC(=O)c2ccc3c(c2)NC(=O)C2CCCN32)cc1OCC (stereo not drawn)	nt	i	nt	50µM	i	i
CCC(C)NC(=O)CSc1nc2n[nH]c(C)c2c(=N)n1-c1cc(Cl)ccc1C (stereo not drawn)	i	nt	nt	i	nt	nt
c1ccc2c(c1)ncn2CCn1cnc2ccccc21	i	i	i	i[11.4 µM]	i	i
Cc1ccc(Cl)cc1-n1ncc2c(N3CCN(Cc4ccccc4)CC3)ncnc21	i	nt	nt	i	nt	nt
C/C(=N\NC(=O)Cc1cccn1C)c1ccco1	i	i	i	40µM	i	i
Oc1ccc(CN2CCCCC2)c2cccnc12	i	i	i	i	i	?
Cc1ccc(CN(CC2CCCO2)C(=O)CN2C(=O)C(C(C)C)Oc3ccccc32)o1 (stereo not drawn)	?	i	i	35µM	i	i
CC(=O)Nc1ccccc1O	i	i	i	i	i	i
Cc1onc(-c2ccccc2Cl)c1C(=O)NCc1ccco1	i	i	i	45µM	i	i
Cc1ccc2oc(=O)c3cc(C(=O)Nc4ccccc4C(N)=O)sc3c2c1	i	nt	nt	i	nt	nt
CC(C)(C)OC(=O)NCC12C=CC(O1)C1C(=O)N(Cc3ccccc3)C(=O)C12 (stereo not drawn)	i	i	45µM	8.9µM	i	i
COc1ccc(-c2cc(C(F)F)n3ncc(C(=O)N4CCc5ccccc54)c3n2)cc1	i	i	i	11µM	i	i
O=C1C(O)=C(O)C(=O)C(O)=C1O	i	nt	nt	nt	nt	12.6µM
CC(=O)c1cccc(-n2c(CCC(=O)O)ccc2-c2cccs2)c1	i	i	i	5.6µM	i	i
CC(C)(C)OC(=O)N1CCC(c2c(C(=O)NCc3ccccn3)cnn2-c2ccccc2)CC1	i[15.4 µM]	nt	nt	i	nt	nt
COC(=O)[C@H](COC(C)(C)C)NC(=O)O[C@@H]1C(=O)c2cc(Br)ccc2O[C@H]1c1ccc2c(c1)OCO2	nt	nt	nt	nt	nt	i
CN(c1ncnc2onc(-c3cccc(Cl)c3)c12)C1CCCCC1	i	nt	nt	i	nt	nt
Cc1ccc(/C=C/c2onc(C)c2S(=O)(=O)N2CCC(C(=O)NCc3ccc(OC(C)C)cc3)CC2)cc1	i	nt	nt	i	nt	nt
Cc1ccccc1CS(=O)(=O)c1ncc(Cl)c(C(=O)Nc2ccc(F)cc2)n1	i	i	i	3.5µM	i	nt
CC(=O)N1CN(Cc2ccccn2)Cc2c1sc1c2CCCC1	i	i	i	39.8µM	i	i

Bioassay records from PubChem.
